Reference: PubChem BioAssay (EPA / NIEHS)
Records with an inconclusive call do not appear. Activity calls are given as the source filed them. The calls were made as follows, unless noted: active = hit-call score of the fitted dose curve at least 0.9, where 1 is the maximum; inconclusive = response in the unintended direction; inactive = score below 0.9.

How the values were obtained:
[1] = TOX21_p53_BLA_p2_viability: Viability Assessment in the Tox21 HCT-116 p53 Agonism Beta-lactamase Assay, Phase 2 (AID 2283591);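 also: compound exposure lasted 16 h at 37 °C; actives lower the ATP signal meaning cytotoxicity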
Summary of the method: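 Cytotoxicity readout: CellTiter-Glo ATP luminescence, 30 min at room temperature, after the beta-lactamase read. Cells were HCT116 exposed 16 h at 37C to compounds pin-transferred at 217-fold dilution from DMSO stocks.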

[2] = target: Cellular tumor antigen p53 (Homo sapiens) (UniProt P04637); assay: TOX21_p53_BLA_p2_ratio: Tox21 HCT-116 p53 Agonism Beta-lactamase Assay, Ratio, Phase 2 (AID 2283592)
Summary of the method: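 HCT116 cells carrying a p53-responsive beta-lactamase reporter were plated, incubated 5 h at 37C, then dosed with compounds in DMSO (217-fold dilution) for 16 h. CCF4-AM substrate was added for 2 h at room temperature; the 460/530 nm emission ratio gave gain-of-signal activity relative to DMSO.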

[3] = TOX21_p53_BLA_p3_viability: Viability Assessment in the Tox21 HCT-116 p53 Agonism Beta-lactamase Assay, Phase 3 (AID 2283593);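 also: cells exposed to compound for 16 h before reading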
Summary of the method: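 Cellular ATP was quantified by CellTiter-Glo luminescence, read after 30 min at room temperature. Beforehand, HCT116 cells (4000/well) received compound 5 h post-seeding, 217-fold diluted from DMSO, then incubated 16 h at 37C.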

[4] = target: Cellular tumor antigen p53 (Homo sapiens) (UniProt P04637); assay: TOX21_p53_BLA_p3_ratio: Tox21 HCT-116 p53 Agonism Beta-lactamase Assay, Ratio, Phase 3 (AID 2283596)
Summary of the method: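 HCT116 p53-bla cells (4000/well) given compound in DMSO (217-fold dilution) after 5 h, incubated 16 h at 37C. CCF4-AM substrate 2 h at room temperature; 460/530 nm emission ratio, gain fitted against DMSO.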

[5] = target: Cellular tumor antigen p53 (Homo sapiens) (UniProt P04637); assay: TOX21_p53_BLA_p5_ratio: Tox21 HCT-116 p53 Agonism Beta-lactamase Assay, Ratio, Phase 5 (AID 2283599)
Summary of the method: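 Beta-lactamase reporter ratio (blue 460 nm over green 530 nm, 405 nm excitation) after 2 h CCF4-AM loading, in HCT-116 cells exposed 16 h at 37 C to compounds pinned at 217-fold dilution. Increases relative to DMSO baseline scored.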

[6] = target: Cellular tumor antigen p53 (Homo sapiens) (UniProt P04637); assay: TOX21_p53_BLA_p4_ratio: Tox21 HCT-116 p53 Agonism Beta-lactamase Assay, Ratio, Phase 4 (AID 2283601)
Summary of the method: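 Signal is the blue/green (460nm/530nm) ratio of cleaved versus uncleaved CCF4-AM substrate, read after 2 h substrate loading. Cells were HCT116 carrying the p53-responsive beta-lactamase reporter, dosed 16 h at 37C, 5% CO2; CellTiter-Glo measured in parallel.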

[7] = TOX21_p53_BLA_p5_viability: Viability Assessment in the Tox21 HCT-116 p53 Agonism Beta-lactamase Assay, Phase 5 (AID 2283600)
Summary of the method: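 Cells were plated at 4000/well, rested 5 h at 37C, then given compounds in DMSO (217-fold dilution) for 16 h at 37C, 5% CO2. Following the CCF4-AM beta-lactamase read, CellTiter-Glo was added and luminescence was read after 30 min at room temperature.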

[8] = CCTE_Harrill_HTTr_Viability_MCF7: CCTE's 6-hour Cell Viability Assessment for the High-Throughput Transcriptomics (HTTr) Platform, in MCF-7 cells cultured in DMEM + 10% fetal bovine serum, Harrill Lab (AID 2284010; active = hit-call score of the fitted dose curve at least 0.9, where 1 is the maximum; inactive = score below 0.9)
Summary of the method: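 Viability measured through PI dye exclusion by high-content imaging at 6 h post-dosing.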

[9] = CCTE_Harrill_HTTr_Apoptosis_MCF7: CCTE's 6-hour Apoptosis Assessment for the High-Throughput Transcriptomics (HTTr) Platform, in MCF-7 cells cultured in DMEM + 10% fetal bovine serum, Harrill Lab (AID 2284011; active = hit-call score of the fitted dose curve at least 0.9, where 1 is the maximum; inactive = score below 0.9)
Summary of the method: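 MCF-7 cells in DMEM + 10% fetal bovine serum were exposed to chemicals for 6 hours over an eight-point dilution series. Caspase-3/7 activation was imaged by high content imaging with CellEvent Caspase 3/7 Green; bidirectional fitting used DMSO as baseline.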

[10] = CCTE_Deisenroth_AIME_96WELL_CTox_Active: Cytotoxicity Assessment (CTOX) in CCTE's 96-well Estrogen Receptor Transactivation Assay with AIME metabolic competence (metabolism positive), Deisenroth Lab (AID 2284028)
Summary of the method: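 Chemicals (0.002–200 uM) were first incubated 2 h with alginate-immobilized phenobarbital/beta-naphthoflavone-induced male rat liver S9; conditioned medium then went onto VM7Luc4E2 cells for 24 h, with viability read by protease-substrate fluorescence, fitted bidirectionally.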

[11] = CCTE_Deisenroth_AIME_96WELL_CTox_Inactive: Cytotoxicity Assessment (CTOX) in CCTE's 96-well Estrogen Receptor Transactivation Assay without AIME metabolic competence (metabolism negative), Deisenroth Lab (AID 2284029)
Summary of the method: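 Chemicals (10-point series, 0.002-200 uM) were incubated 2 h with alginate-water microspheres lacking S9. The conditioned medium was then transferred onto VM7Luc4E2 cells for 24 h. Viability was measured by protease-substrate cleavage to a fluorescent probe, with loss of signal fitted bidirectionally; n≥4 experimental replicates.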

Cellular tumor antigen p53 (Homo sapiens), sequence (P04637 whole entry, looked up): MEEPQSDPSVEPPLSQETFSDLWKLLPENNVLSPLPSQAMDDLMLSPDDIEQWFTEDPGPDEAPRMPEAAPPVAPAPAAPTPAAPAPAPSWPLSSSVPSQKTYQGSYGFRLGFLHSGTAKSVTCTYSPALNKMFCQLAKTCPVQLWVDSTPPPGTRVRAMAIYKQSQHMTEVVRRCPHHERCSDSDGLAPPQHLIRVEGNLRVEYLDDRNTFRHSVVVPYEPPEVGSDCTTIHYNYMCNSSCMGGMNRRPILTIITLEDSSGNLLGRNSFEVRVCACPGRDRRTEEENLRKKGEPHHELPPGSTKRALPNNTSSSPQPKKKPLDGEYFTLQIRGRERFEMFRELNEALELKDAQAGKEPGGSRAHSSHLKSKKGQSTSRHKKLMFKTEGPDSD

With `Cc1cc(O)c2ccccc2c1O` the outcome [1] was “inactive”, the outcome [2] was “inactive” and the outcome [3] was “inactive”. For the same compound, the outcome [4] was “inactive”, the outcome [5] was “inactive” and the outcome [6] was “inactive”.

For `CC1=C(C)C(=O)C(CCCCC#CCCCC#CCO)=C(C)C1=O`, the outcome [1] was “inactive”, the outcome [2] was “inactive” and the outcome [3] was “inactive”. The outcome [4] was “inactive”, the outcome [5] was “inactive” and the outcome [6] was “inactive”.

With `O=C=Nc1cccc(C(F)(F)F)c1` the outcome [1] was “inactive”, the AC50 [2] was 86.2 µM (active) and the outcome [3] was “inactive”. The outcome [4] was “inactive”, the outcome [5] was “inactive” and the outcome [6] was “inactive”.

With `COC(=O)N/N=C/c1c[n+]([O-])c2ccccc2[n+]1[O-]` the outcome [1] was “inactive”, the outcome [2] was “inactive” and the outcome [3] was “inactive”. For the same compound, the outcome [4] was “inactive”, the outcome [5] was “inactive” and the outcome [6] was “inactive”.

In the case of `Cc1cccc(Nc2ncccc2C(=O)O)c1C`, the outcome [1] is reported as “inactive”, the outcome [2] is reported as “inactive” and the outcome [3] is reported as “inactive”. The outcome [4] was “inactive”, the outcome [5] was “inactive” and the outcome [6] was “inactive”.

In the case of `Nc1ccc(S(=O)(=O)Nc2ccccn2)cc1`, the outcome [1] is reported as “inactive”, the outcome [2] is reported as “inactive” and the outcome [3] is reported as “inactive”. For the same compound, the outcome [4] was “inactive”, the outcome [5] was “inactive” and the outcome [6] was “inactive”.

In the case of `O=C1CCC(=O)N1CO`, the outcome [1] is reported as “inactive”, the outcome [2] is reported as “inactive” and the outcome [3] is reported as “inactive”. For the same compound, the outcome [4] was “inactive”, the outcome [5] was “inactive” and the outcome [6] was “inactive”.

In the case of `Nc1nccs1`, the outcome [1] is reported as “inactive”, the outcome [2] is reported as “inactive” and the outcome [3] is reported as “inactive”. The outcome [4] was “inactive”, the outcome [5] was “inactive” and the outcome [7] was “inactive”. For the same compound, the outcome [6] was “inactive”.

For `O=C(O)C(Cc1cc(I)c(O)c(I)c1)c1ccccc1` (stereo unspecified), the outcome [1] was “inactive”, the outcome [2] was “inactive” and the outcome [3] was “inactive”. The outcome [4] was “inactive”, the outcome [5] was “inactive” and the outcome [6] was “inactive”.

With `COc1cc(OC)c(C(=O)CCCN2CCCC2)c(OC)c1` the outcome [1] was “inactive”, the outcome [2] was “inactive” and the outcome [3] was “inactive”. For the same compound, the outcome [4] was “inactive”, the outcome [5] was “inactive” and the outcome [7] was “inactive”. For the same compound, the outcome [6] was “inactive”, the outcome [8] was “inactive” and the outcome [9] was “inactive”.

For `CCN(CC)CCC(=O)N1c2ccccc2Sc2ccc(Cl)cc21`, the outcome [1] was “inactive”, the outcome [2] was “inactive” and the outcome [3] was “inactive”. For the same compound, the outcome [4] was “inactive”, the outcome [5] was “inactive” and the outcome [6] was “inactive”.

For `N=C(N)n1cccn1`, the outcome [1] was “inactive”, the outcome [2] was “inactive” and the outcome [3] was “inactive”. The outcome [4] was “inactive”, the outcome [5] was “inactive” and the outcome [7] was “inactive”. The outcome [6] was “inactive”.

With `O=P(O)(O)C(O)(Cc1cccnc1)P(=O)(O)O` the outcome [1] was “inactive”, the outcome [2] was “inactive” and the outcome [3] was “inactive”. For the same compound, the outcome [4] was “inactive”, the outcome [5] was “inactive” and the outcome [6] was “inactive”.

With `CC(C)(c1ccccc1)c1ccccc1` the outcome [1] was “inactive”, the outcome [2] was “inactive” and the outcome [3] was “inactive”. For the same compound, the outcome [4] was “inactive”, the outcome [5] was “inactive” and the outcome [6] was “inactive”. The outcome [10] was “inactive” and the outcome [11] was “inactive”.
